Screening data: PubChem BioAssay, several laboratories
GLD-1 TGE inh: GLD-1/TGE RNA complex disruptors, primary screen, biochemical, fluorescence polarization. Female germline-specific tumor suppressor gld-1 (Caenorhabditis elegans), Q17339. purified GLD-1 + fluorescein TGE RNA. inhibition, % at 5.96 µM. 0.44% of 320,000 active. AID 2280, 2010;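 active means percent inhibition above a per-plate cutoff, the plate mean of test compounds plus 3 SD, cut at about 30% in these data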;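 further: 0% = DMSO wells with GLD-1 and probe and 100% = wells lacking GLD-1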
Target sequence (Q17339 whole entry, looked up): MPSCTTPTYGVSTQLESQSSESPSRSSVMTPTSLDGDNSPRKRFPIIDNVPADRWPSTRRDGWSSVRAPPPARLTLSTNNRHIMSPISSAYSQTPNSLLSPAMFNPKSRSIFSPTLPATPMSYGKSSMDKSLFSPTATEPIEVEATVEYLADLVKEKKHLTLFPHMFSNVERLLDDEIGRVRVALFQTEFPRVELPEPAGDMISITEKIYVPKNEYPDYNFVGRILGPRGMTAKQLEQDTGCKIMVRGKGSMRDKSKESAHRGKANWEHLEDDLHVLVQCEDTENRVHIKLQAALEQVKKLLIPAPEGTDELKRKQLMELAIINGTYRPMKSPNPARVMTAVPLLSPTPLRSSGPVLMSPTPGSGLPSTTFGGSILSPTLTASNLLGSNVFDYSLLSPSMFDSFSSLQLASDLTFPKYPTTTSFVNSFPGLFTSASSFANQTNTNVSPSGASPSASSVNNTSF
MCL1 BIM primary: inhibitors of MCL1 binding to BIM-BH3, primary screen, biochemical, fluorescence polarization. Induced myeloid leukemia cell differentiation protein Mcl-1 (Homo sapiens), Q07820. GST-MCL1 / FITC-Bim-BH3 fluorescence polarization. inhibition, % at 10.9 µM. 0.68% of 320,000 active;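 active means inhibition above the mean inhibition of all tested compounds plus 3 SD, set per campaign, cut at about 40% in these data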;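 further: 0% = DMSO wells and 100% = unlabeled Bim-BH3 peptide control; higher means more loss of mP so more displacement of Bim peptide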
Mcl1 Bid PPI: Mcl-1/Bid binding inhibitors, primary screen, biochemical, TR-FRET, 1536-well. inhibition, % at 21.7 µM. AID 1021, 2008. TR-FRET Mcl-1/Bid-Dy647 peptide binding. 0.97% of 220,000 active;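 active means compounds that cut the binding signal by more than half at the single screening dose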;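 further: His-tagged Mcl-1 with europium anti-His antibody binding Bid BH3 peptide; 0% = Mcl-1 plus peptide wells and 100% = peptide-only wells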
Mcl1-Noxa inh: Mcl-1/Noxa binding inhibitors, primary screen, biochemical, TR-FRET, 1536-well; 1.5% of 220,000 active; Induced myeloid leukemia cell differentiation protein Mcl-1 (Homo sapiens), Q07820; TR-FRET Mcl-1/Noxa peptide binding, 2 h; inhibition, % at 21.7 µM;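 active means compounds that cut the protein-peptide binding signal by more than 50% relative to plate controls in a single-dose test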;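 further: His-tagged Mcl-1 with rhodamine Noxa BH3 peptide and terbium anti-His antibody; 0% = Mcl-1 plus Noxa peptide wells and 100% = peptide-only wells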
Bim-Mcl-1: inhibitors of Bim peptide binding to Mcl-1, primary screen, biochemical, bead-based flow cytometry, multiplex; Induced myeloid leukemia cell differentiation protein Mcl-1 (Homo sapiens), Q07820; Bim peptide-Mcl-1 binding; inhibition, % at 10 µM; 0.1% of 190,000 active; AID 1009, 2008; in the data active means inhibition above about 40%;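 further: 0% = no compound tracer wells and 100% = peptide blocker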
BCLXL inh: inhibitors of human Bcl-xL, primary screen, biochemical, fluorescence polarization, HTS. inhibition, % at 10.9 µM. GST-Bcl-xL / FITC-Bim BH3 peptide fluorescence polarization. Bcl-2-like protein 1 (Homo sapiens), Q07817. 0.7% of 320,000 active. AID 2129, 2009;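 active means inhibition above the mean of all tested compounds plus 3 SD, cutoff set per campaign, cut at about 30% in these data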;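 further: 0% = DMSO wells and 100% = unlabeled Bim-BH3 peptide competitor; inhibitors lower millipolarization by displacing the labeled peptide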
GLD-1 TGE cf: GLD-1/TGE RNA binding inhibitors, retest, confirmation, biochemical, fluorescence polarization, triplicate. shares compounds with GLD-1 TGE inh. GLD-1/FL-TGE RNA fluorescence polarization. inhibition, % at 5.96 µM. 10% of 550 active. AID 2459, 2010;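 active means average inhibition across triplicates above the hit cutoff set in the primary screen, cut at about 32% in these data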;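 further: 0% = GLD-1 with RNA probe and DMSO and 100% = wells lacking GLD-1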
* marks the source's active call; other numbers are inactive results; nt = no result shown. Sampled rows, rich in hits. Any-hit rate of the full collection: about 2.3%.

SMILES	GLD-1 TGE inh	MCL1 BIM primary	Mcl1 Bid PPI	Mcl1-Noxa inh	Bim-Mcl-1	BCLXL inh	GLD-1 TGE cf
Cc1cc2cc(OCC(=O)O)ccc2n1C	39*	20	-11	19	-2	22	5
c1cc2c3c(cccc3c1)C(N1CCOCC1)=N2	45*	31	-16	19	nt	29	32*
COc1ccc2c(c1)cc(C(=O)N[C@@H](Cc1ccccc1)C(=O)O)n2C	44*	17	nt	nt	nt	26	-2
COc1cc(O)cc2cc3c(c(O)c12)C(=O)CC(C)(O)O3 (configuration not stated)	34*	43*	-111	50	nt	38*	49*
CC(=O)c1cccc(NC(=O)C2CC(=O)N(C3CCCC3)C2)c1 (configuration not stated)	-4	nt	nt	nt	nt	nt	nt
Nc1nnnn1/N=C/c1cc(Cl)ccc1O	38*	26	nt	nt	nt	23	46*
CS(=O)(=O)Nc1ccc(C(=O)NCCSCc2c(F)cccc2Cl)cc1	37*	-2	-18	6	0	2	-3
CCOC(=O)C1=C2NC(=O)c3ccccc3N2C(=O)C1	52*	43*	-29	-1	-1	48*	4
COc1ccc(NC(=O)c2ccc(OC)c(S(=O)(=O)N3CCCCC3C)c2)cn1 (configuration not stated)	33*	48*	nt	nt	nt	51*	28
CC1CCCCC1NC(=O)CN1C(=O)c2cccc(N)c2C1=O (configuration not stated)	nt	nt	-61	4	-1	nt	nt
CCN(CC(=O)Nc1cccc(OC)c1)C(=O)c1ccco1	3	0	nt	nt	nt	5	nt
COc1ccc(/C=C(\CC(=O)O)c2nc3ccccc3s2)cc1O	55*	0	-3	25	0	7	39*
COc1ccc(S(=O)(=O)NCC(=O)NCCc2ccc(OC)c(OC)c2)cc1	0	0	nt	nt	nt	3	nt
CC(=O)Nc1sc2c(c1C(N)=O)CCCC2	-2	-8	-12	5	-3	-2	nt
O=C(CN1C(=O)NC2(CCCCC2)C1=O)Oc1ccc2c(C(F)(F)F)cc(=O)oc2c1	59*	39	nt	nt	nt	33*	49*
COc1ccc2nc(SCC(=O)N3CCCCC3)c(C#N)cc2c1	4	4	-27	22	-3	2	nt
COc1ccc(-c2csc(NC(=O)C3CC(=O)N(Cc4ccco4)C3)n2)cc1 (configuration not stated)	-1	8	-15	15	-20	4	nt
COCCCNC(=S)NNC(=O)c1ccc(S(=O)(=O)N2CCC(C)CC2)cc1	3	4	-48	7	-1	5	nt
CCn1c(=N)n(CC(O)c2ccco2)c2ccccc21 (configuration not stated)	3	12	-42	-8	2	16	nt
O=C(O)[C@@H]1[C@@H]2C[C@@H]2CN1c1ncccc1[N+](=O)[O-]	39*	47*	-32	19	-1	47*	-2
COc1ccc(CCNc2nc(-c3ccncc3)cs2)cc1OC	-5	-1	-11	0	nt	1	nt
COc1cc(/C=C(\C#N)C(=O)Nc2cccc3ncccc23)cc(OC)c1OC	-11	3	-7	21	-6	8	nt
CCCn1c(C)cc(C(=O)CN2C(=O)c3cccc(N)c3C2=O)c1C	35*	25	-9	-9	-2	28	-1
COc1cccc(-c2cc(C(=O)NCc3ccco3)c3ccccc3n2)c1	1	13	nt	nt	nt	4	nt
CN1CCc2c(sc3c2C(=O)NC(/C=C\c2ccccc2)N3)C1 (configuration not stated)	4	11	-34	12	nt	16	nt
SMILES	GLD-1 TGE inh	MCL1 BIM primary	Mcl1 Bid PPI	Mcl1-Noxa inh	Bim-Mcl-1	BCLXL inh	GLD-1 TGE cf
COc1ccc(C(=O)/C=C/C(=O)N(CC(=O)NC2CCCCC2)Cc2cccs2)c(O)c1	5	-5	38	43	-1	-2	nt
CCN1CCCc2cc(CN(CCN3CCOCC3)C(=S)Nc3cccc(Cl)c3)ccc21	-4	12	-53	30	-1	12	nt
S=c1[nH]nc(-c2c[nH]c3ccccc23)o1	2	-11	nt	nt	nt	-37	nt
O=C1c2ccccc2C(=O)c2c1cccc2N1CCCC1	6	21	-60	17	-2	16	nt
O=[N+]([O-])C1C(c2ccccc2)=NOC1c1ccccc1O (configuration not stated)	8	-2	nt	nt	nt	-3	nt
CC(C)CC(NC(=O)C1CCC(=O)N1C(=O)OCc1ccccc1)C(=O)NC(Cc1ccccc1)C(N)=O (configuration not stated)	4	5	nt	nt	nt	4	nt
O=C(Nc1cccc2c1C(=O)NC2=O)c1ccc(S(=O)(=O)N2CCCC2)cc1	36*	27	nt	nt	-4	31*	19
COc1cc(CNC2CCCC2)cc(Cl)c1OCc1ccc(F)cc1	52*	3	-2	12	-1	5	-2
COc1cc(/C=N\Nc2cc(=O)n(C)c(=O)n2C)ccc1O	39*	12	-93	21	10	6	-3
Cc1cc(C(=O)N/N=C/c2cccc([N+](=O)[O-])c2O)n[nH]1	-3	16	-80	36	-8	5	nt
Cc1cccc(OCCCC(=O)Nc2ccc(S(N)(=O)=O)cc2)c1	3	1	1	6	-2	0	nt
Cc1cc2cc(CNC(=O)c3ccc4c(c3)OCO4)ccc2n1C	44*	29	-15	30	0	33*	6
CCOC(=O)c1c(S(=O)(=O)NCC(=O)Nc2ccc(OC)cc2)c(C)n(C)c1C	3	0	nt	nt	nt	4	nt
O=C(CN1C(=O)C2CC=C(Cl)CC2C1=O)NCc1ccccc1 (configuration not stated)	42*	42*	-20	-4	1	41*	33*
Nc1c(C(=O)OCC(=O)Nc2cccc([N+](=O)[O-])c2)[nH]c(=O)[nH]c1=O	33*	nt	nt	nt	nt	nt	14
CCOC(=O)N1CCN(C2=Nc3cccc4cccc2c34)CC1	49*	39	-8	5	0	39*	30
Cc1cc(/C=C(\C#N)c2nnc(N3CCOCC3)n2-c2ccccc2)c(C)n1-c1ccccc1	49*	26	-20	1	0	23	5
